Results as given in PubChem BioAssay (NCATS).
Records with an inconclusive call do not appear. Active and inactive are the calls of the source. Calls follow the shape of the dose curve; as a rule, active = well fitted curve in the direction sought with a large enough effect; inconclusive = small, poorly fitted or top-dose-only effect, or another doubt; inactive = no such curve, though single readings can be large; an effect the other way counts as inactive or inconclusive.

Assays:
[1] = target: ATP-dependent 6-phosphofructokinase (Trypanosoma brucei brucei) (UniProt O15648); assay: qHTS Assay to Find Inhibitors of T. brucei phosphofructokinase: hit validation (AID 492961);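 also: luminescence reports ADP formed as PFK phosphorylates fructose-6-phosphate with ATP; % is scaled to controls: 0 for no effect and ±100 for the full control effect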
Summary of the method: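 Measures ADP output of PFK (1.25 nM) at 0.1 mM ATP, 0.5 mM F6P, pH 8.0 TEA buffer with 5 mM MgCl2. No-enzyme wells define full inhibition; uninhibited enzyme wells define zero.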

[2] = qHTS profiling for inhibitors of Plasmodium falciparum proliferation (AID 504749); also: potency is read from the fitted curve at half-maximal effect;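 as to activity, negative = inhibition: 0% = DMSO vehicle and full inhibition = artemisinin control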; as to all read-outs here: nearly all actives have a fitted effect of over 60% in size; conditions: P. falciparum in erythrocytes, SYBR Green DNA, 72 h; for activity, negative = inhibition: at 28.7 µM (top of the series)
Summary of the method: (§1)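 Three-day growth assay of blood-stage parasites in erythrocytes (0.3% parasitemia, 2.5% hematocrit) at 37 C, 5% CO2, quantified by SYBR Green DNA staining after overnight detergent lysis.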

3D7 = assay: as above; conditions: P. falciparum in erythrocytes, SYBR Green DNA, 72 h; series mostly up to 28.7 µM
Summary of the method: as §1

7G8 = assay: as above; conditions: P. falciparum in erythrocytes, SYBR Green DNA, 72 h; series mostly up to 28.7 µM
Summary of the method: as §1

AS120 = assay: as above; conditions: P. falciparum in erythrocytes, SYBR Green DNA, 72 h; series mostly up to 28.7 µM
Summary of the method: as §1

ATS189 = assay: as above; conditions: P. falciparum in erythrocytes, SYBR Green DNA, 72 h; series mostly up to 28.7 µM
Summary of the method: as §1

CP185 = assay: as above; conditions: P. falciparum in erythrocytes, SYBR Green DNA, 72 h; series mostly up to 28.7 µM
Summary of the method: as §1

CP191 = assay: as above; conditions: P. falciparum in erythrocytes, SYBR Green DNA, 72 h; series mostly up to 28.7 µM
Summary of the method: as §1

CP192 = assay: as above; conditions: P. falciparum in erythrocytes, SYBR Green DNA, 72 h; series mostly up to 28.7 µM
Summary of the method: as §1

CP194 = assay: as above; conditions: P. falciparum in erythrocytes, SYBR Green DNA, 72 h; series mostly up to 28.7 µM
Summary of the method: as §1

CP201 = assay: as above; conditions: P. falciparum in erythrocytes, SYBR Green DNA, 72 h; series mostly up to 28.7 µM
Summary of the method: as §1

CP203 = assay: as above; conditions: P. falciparum in erythrocytes, SYBR Green DNA, 72 h; series mostly up to 28.7 µM
Summary of the method: as §1

CP247 = assay: as above; conditions: P. falciparum in erythrocytes, SYBR Green DNA, 72 h; series mostly up to 28.7 µM
Summary of the method: as §1

CP286 = assay: as above; conditions: P. falciparum in erythrocytes, SYBR Green DNA, 72 h; series mostly up to 28.7 µM
Summary of the method: as §1

CP291 = assay: as above; conditions: P. falciparum in erythrocytes, SYBR Green DNA, 72 h; series mostly up to 28.7 µM
Summary of the method: as §1

CP305 = assay: as above; conditions: P. falciparum in erythrocytes, SYBR Green DNA, 72 h; series mostly up to 28.7 µM
Summary of the method: as §1

DFO2036 = assay: as above; conditions: P. falciparum in erythrocytes, SYBR Green DNA, 72 h; series mostly up to 28.7 µM
Summary of the method: as §1

DIV30 = assay: as above; conditions: P. falciparum in erythrocytes, SYBR Green DNA, 72 h; series mostly up to 28.7 µM
Summary of the method: as §1

HB3 = assay: as above; conditions: P. falciparum in erythrocytes, SYBR Green DNA, 72 h; series mostly up to 28.7 µM
Summary of the method: as §1

P94_40 = assay: as above; conditions: P. falciparum in erythrocytes, SYBR Green DNA, 72 h; series mostly up to 28.7 µM
Summary of the method: as §1

Sequence of ATP-dependent 6-phosphofructokinase (Trypanosoma brucei brucei) (O15648 whole entry, looked up): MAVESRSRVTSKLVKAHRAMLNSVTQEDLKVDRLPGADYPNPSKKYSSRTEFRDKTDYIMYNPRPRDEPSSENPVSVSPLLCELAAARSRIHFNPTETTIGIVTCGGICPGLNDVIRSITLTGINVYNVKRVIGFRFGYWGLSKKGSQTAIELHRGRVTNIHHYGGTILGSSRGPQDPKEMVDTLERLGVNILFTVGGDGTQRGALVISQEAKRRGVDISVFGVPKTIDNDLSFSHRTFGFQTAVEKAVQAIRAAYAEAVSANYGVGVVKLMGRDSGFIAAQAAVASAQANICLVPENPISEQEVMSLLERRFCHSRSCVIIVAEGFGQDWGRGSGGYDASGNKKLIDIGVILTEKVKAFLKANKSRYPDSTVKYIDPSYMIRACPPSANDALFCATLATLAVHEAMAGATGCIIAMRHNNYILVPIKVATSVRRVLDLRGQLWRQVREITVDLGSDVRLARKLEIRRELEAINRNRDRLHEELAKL

C[C@@H]1C(SC2Cn3cnc[n+]3C2)=C(C(=O)[O-])N2C(=O)[C@H]([C@@H](C)O)[C@@H]12 (stereo not given in full)
inactive: Potency [1] | activity, negative = inhibition ([2]; parasite line A) 6.33% | activity, negative = inhibition ([2]; parasite line B) 11.1% | Potency (3D7) | Potency (7G8) | Potency (AS120) | Potency (ATS189) | Potency (CP185) | Potency (CP191) | Potency (CP192) | Potency (CP194) | Potency (CP201) | Potency (CP203) | Potency (CP247) | Potency (CP286) | Potency (CP291) | Potency (CP305) | Potency (DFO2036) | Potency (DIV30) | Potency (HB3) | Potency (P94_40)

CC[C@@H]1/C=C(\C)C[C@H](C)C[C@H](OC)[C@H]2O[C@@](O)(C(=O)C(=O)N3CCCC[C@H]3C(=O)O[C@H](/C(C)=C/[C@@H]3CC[C@H](Cl)[C@H](OC)C3)[C@H](C)[C@@H](O)CC1=O)[C@H](C)C[C@@H]2OC
inactive: Potency [1] | activity, negative = inhibition ([2]; parasite line A) 10.4% | activity, negative = inhibition ([2]; parasite line B) 3.17% | Potency (3D7) | Potency (7G8) | Potency (AS120) | Potency (ATS189) | Potency (CP185) | Potency (CP191) | Potency (CP192) | Potency (CP194) | Potency (CP201) | Potency (CP203) | Potency (CP247) | Potency (CP286) | Potency (CP291) | Potency (CP305) | Potency (DFO2036) | Potency (DIV30) | Potency (HB3) | Potency (P94_40)

Cc1ccc(S(=O)(=O)NC(=O)NC(C)Cc2ccccc2)cc1 (stereo not given)
inactive: Potency [1] | activity, negative = inhibition ([2]; parasite line A) 7.07% | activity, negative = inhibition ([2]; parasite line B) 4.66% | Potency (3D7) | Potency (7G8) | Potency (AS120) | Potency (ATS189) | Potency (CP185) | Potency (CP191) | Potency (CP192) | Potency (CP194) | Potency (CP201) | Potency (CP203) | Potency (CP247) | Potency (CP286) | Potency (CP291) | Potency (CP305) | Potency (DFO2036) | Potency (DIV30) | Potency (HB3) | Potency (P94_40)

Cc1cnc(C(=O)O)cn1
inactive: Potency [1] | activity, negative = inhibition ([2]; parasite line A) 9.61% | activity, negative = inhibition ([2]; parasite line B) 7.1% | Potency (3D7) | Potency (7G8) | Potency (AS120) | Potency (ATS189) | Potency (CP185) | Potency (CP191) | Potency (CP192) | Potency (CP194) | Potency (CP201) | Potency (CP203) | Potency (CP247) | Potency (CP286) | Potency (CP291) | Potency (CP305) | Potency (DFO2036) | Potency (DIV30) | Potency (HB3) | Potency (P94_40)

Cc1ccc(Nc2ncccc2C(=O)O)cc1C
inactive: Potency [1] | activity, negative = inhibition ([2]; parasite line A) 6.4% | activity, negative = inhibition ([2]; parasite line B) 7.72% | Potency (3D7) | Potency (7G8) | Potency (AS120) | Potency (ATS189) | Potency (CP185) | Potency (CP191) | Potency (CP192) | Potency (CP194) | Potency (CP201) | Potency (CP203) | Potency (CP247) | Potency (CP286) | Potency (CP291) | Potency (CP305) | Potency (DFO2036) | Potency (DIV30) | Potency (HB3) | Potency (P94_40)

CC(C)C[C@@H](NC(=O)[C@@H](Cc1ccccc1)NC(=O)c1cnccn1)B(O)O
active: Potency ([2]; parasite line A) 0.0794 µM | Potency ([2]; parasite line B) 0.0794 µM | Potency (3D7) 0.112 µM | Potency (7G8) 0.0398 µM | Potency (AS120) 0.1 µM | Potency (ATS189) 0.112 µM | Potency (CP185) 0.112 µM | Potency (CP191) 0.1 µM | Potency (CP192) 0.19 µM | Potency (CP194) 0.426 µM | Potency (CP201) 0.536 µM | Potency (CP203) 0.338 µM | Potency (CP247) 0.126 µM | Potency (CP286) 0.0891 µM | Potency (CP291) 0.151 µM | Potency (CP305) 0.757 µM | Potency (DFO2036) 0.112 µM | Potency (DIV30) 0.338 µM | Potency (HB3) 0.0794 µM | Potency (P94_40) 0.126 µM
inactive: Potency [1]

CC12C=CC(=O)C=C1[C@@H](F)CC1C2C(O)CC2(C)C1CC[C@]2(O)C(=O)CO (stereo not given in full)
inactive: Potency [1] | activity, negative = inhibition ([2]; parasite line A) 4.43% | activity, negative = inhibition ([2]; parasite line B) 5.63% | Potency (3D7) | Potency (7G8) | Potency (AS120) | Potency (ATS189) | Potency (CP185) | Potency (CP191) | Potency (CP192) | Potency (CP194) | Potency (CP201) | Potency (CP203) | Potency (CP247) | Potency (CP286) | Potency (CP291) | Potency (CP305) | Potency (DFO2036) | Potency (DIV30) | Potency (HB3) | Potency (P94_40)

COC(c1ccccc1)(c1ccccc1)C(Oc1nc(C)cc(C)n1)C(=O)O (stereo not given)
inactive: Potency [1] | activity, negative = inhibition ([2]; parasite line A) 2.94% | activity, negative = inhibition ([2]; parasite line B) 8.39% | Potency (3D7) | Potency (7G8) | Potency (AS120) | Potency (ATS189) | Potency (CP185) | Potency (CP191) | Potency (CP192) | Potency (CP194) | Potency (CP201) | Potency (CP203) | Potency (CP247) | Potency (CP286) | Potency (CP291) | Potency (CP305) | Potency (DFO2036) | Potency (DIV30) | Potency (HB3) | Potency (P94_40)

CCN(CC)C(=O)Nc1ccc(OC[C@H](O)CNC(C)(C)C)c(C(C)=O)c1
inactive: Potency [1] | activity, negative = inhibition ([2]; parasite line A) 5.16% | activity, negative = inhibition ([2]; parasite line B) -3.7% | Potency (3D7) | Potency (7G8) | Potency (AS120) | Potency (ATS189) | Potency (CP185) | Potency (CP191) | Potency (CP192) | Potency (CP194) | Potency (CP201) | Potency (CP203) | Potency (CP247) | Potency (CP286) | Potency (CP291) | Potency (CP305) | Potency (DFO2036) | Potency (DIV30) | Potency (HB3) | Potency (P94_40)

CCCCC/C(C=O)=C/c1ccccc1
inactive: Potency [1] | activity, negative = inhibition ([2]; parasite line A) -0.781% | activity, negative = inhibition ([2]; parasite line B) -10.8% | Potency (3D7) | Potency (7G8) | Potency (AS120) | Potency (ATS189) | Potency (CP185) | Potency (CP191) | Potency (CP192) | Potency (CP194) | Potency (CP201) | Potency (CP203) | Potency (CP247) | Potency (CP286) | Potency (CP291) | Potency (CP305) | Potency (DFO2036) | Potency (DIV30) | Potency (HB3) | Potency (P94_40)
